Inconclusive results are not listed. Active and inactive are the calls of the source. Calls follow the shape of the dose curve; as a rule, active = well fitted curve in the direction sought with a large enough effect; inconclusive = small, poorly fitted or top-dose-only effect, or another doubt; inactive = no such curve, though single readings can be large; an effect the other way counts as inactive or inconclusive.

The nature of assay [1]: qHTS for Inhibitors of Plasmodium falciparum (DD2) proliferation (AID 504314). Also: potency is read from the fitted curve at half-maximal effect. In outline: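 SYBR Green DNA-fluorescence growth assay: infected RBCs at 0.3% parasitemia, 2.5% hematocrit, 72 h compound exposure, 37C, 5% CO2; overnight lysis with dye at RT; normalized to 0.29 uM artemisinin and vehicle.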
The nature of assay [2]: S16 Schwann cell PMP22 intronic element firefly luciferase assay (AID 624032). Also: nearly all actives have a fitted effect of over 30% in size. Also: potency is read from the fitted curve at half-maximal effect. In outline: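 Rat S16 Schwann cells stably carrying firefly luciferase driven by a PMP22 intronic element, in 10% FBS, treated 24 h at 37 C. ONE-Glo luminescence normalized to PTC124 control and DMSO (0%); curves classed by r2, magnitude and activity.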
The test system of assay [3] is DIV14. As to the kind of experiment: qHTS profiling for inhibitors of Plasmodium falciparum proliferation (AID 504749). Also: nearly all actives have a fitted effect of over 60% in size. Also: potency is read from the fitted curve at half-maximal effect. Conditions: P. falciparum in erythrocytes, SYBR Green DNA, 72 h; series mostly up to 28.7 µM. In outline:
(§1)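 SYBR Green fluorescence (ex 485 nm, em 535 nm) reports parasite DNA after 72 h compound exposure of infected red cells at 0.3% parasitemia, 2.5% hematocrit; signal normalized to 0.29 uM artemisinin and vehicle wells.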
A general note: qHTS replaces the single test concentration by a dilution series.

Assay [4] relates to ICS. The description is as above. Conditions: P. falciparum in erythrocytes, SYBR Green DNA, 72 h; series mostly up to 28.7 µM. In outline: as §1
The target in assay [5] is Ubiquitin carboxyl-terminal hydrolase 1 (Homo sapiens) (UniProt O94782). Kind of assay: Inhibitors of USP1/UAF1: Pilot qHTS (AID 504865).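 Also: rhodamine fluorescence freed from ubiquitin-rhodamine substrate followed over time; top concentration of the series differs between compounds; nearly all actives have a fitted effect of over 35% in size.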 In outline: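 In 50mM HEPES pH 7.8 containing 0.5mM EDTA, 1mM TCEP, 0.1 mg/ml BSA and 0.01% Tween-20, 1nM USP1/UAF1 is exposed to compound for 15 min, then Ub-Rho (150nM final) is added and fluorescence is read over time.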
Assay [6] deals with GB4. As to the kind of experiment: qHTS profiling for inhibitors of Plasmodium falciparum proliferation (AID 504749). Also: nearly all actives have a fitted effect of over 60% in size. Also: potency is read from the fitted curve at half-maximal effect. Conditions: P. falciparum in erythrocytes, SYBR Green DNA, 72 h; series mostly up to 28.7 µM. The method, boiled down:
as §1

For assay [7], the system named is W2. Described as above. The note with it: P. falciparum in erythrocytes, SYBR Green DNA, 72 h; series mostly up to 28.7 µM. In outline: as §1
Assay [8] is described as follows: qHTS for Inhibitors of Plasmodium falciparum (GB4) proliferation (AID 504315). Also: nearly all actives have a fitted effect of over 50% in size. Also: potency is read from the fitted curve at half-maximal effect. In outline:
(§2)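 Parasite growth measured as SYBR Green DNA fluorescence (ex 485, em 535 nm) after overnight lysis following 72 h culture at 37 °C, 0.3% parasitemia, 2.5% hematocrit. Values normalized against DMSO and 0.29 uM artemisinin controls, with plate-stack correction.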

Assay [9] is described as follows: qHTS for Inhibitors of Plasmodium falciparum (7G8) proliferation (AID 504316). Also: potency is read from the fitted curve at half-maximal effect; nearly all actives have a fitted effect of over 65% in size. In outline: as §2

Ubiquitin carboxyl-terminal hydrolase 1 (Homo sapiens), sequence (O94782 whole entry, looked up): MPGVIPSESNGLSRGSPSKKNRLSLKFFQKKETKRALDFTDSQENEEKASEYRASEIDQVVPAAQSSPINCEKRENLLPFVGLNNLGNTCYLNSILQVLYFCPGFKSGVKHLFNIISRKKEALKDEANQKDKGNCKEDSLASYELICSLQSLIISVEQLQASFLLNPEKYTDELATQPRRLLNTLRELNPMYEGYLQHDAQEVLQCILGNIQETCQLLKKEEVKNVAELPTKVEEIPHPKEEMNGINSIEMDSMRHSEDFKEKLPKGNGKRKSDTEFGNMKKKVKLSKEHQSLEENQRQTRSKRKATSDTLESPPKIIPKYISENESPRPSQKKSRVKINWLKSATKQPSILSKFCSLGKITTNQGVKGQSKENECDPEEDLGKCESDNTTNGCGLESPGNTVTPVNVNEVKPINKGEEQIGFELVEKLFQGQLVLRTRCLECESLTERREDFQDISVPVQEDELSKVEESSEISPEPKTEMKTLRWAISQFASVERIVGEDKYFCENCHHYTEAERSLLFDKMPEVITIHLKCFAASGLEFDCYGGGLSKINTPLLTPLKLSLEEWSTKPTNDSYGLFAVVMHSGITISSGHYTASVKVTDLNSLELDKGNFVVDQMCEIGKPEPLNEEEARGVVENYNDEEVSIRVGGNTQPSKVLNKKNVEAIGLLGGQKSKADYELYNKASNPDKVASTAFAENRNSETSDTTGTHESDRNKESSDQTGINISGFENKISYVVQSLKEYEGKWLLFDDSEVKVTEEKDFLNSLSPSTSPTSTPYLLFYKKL

Regarding `C[C@@H]1CC[C@H]2C(=O)N(Cc3ccc(Cl)cc3)C[C@H](O)CN2[C@@H]1c1ccc(Br)cc1`, the Potency in assay [1] is 1.69 µM (active).

As to `Oc1cc2cc(CCN3CCN(c4nsc5ccccc45)CC3)c(Cl)cc2[nH]1`, the Potency result in assay [2] was “inactive”. Also, the Potency is 6.75 µM (active) in [3] and 6.31 µM (active) in assay [4].

For the compound `C=CCN1CC(C(=O)N(CCCN(C)C)C(=O)NCC)CC2c3cccc4[nH]cc(c34)CC21` (stereo not given), the Potency result in assay [5] was “inactive”. In addition, the Potency in assay [3] was 15.1 µM (active); in assay [6], 15.1 µM (active); in [4], 12.6 µM (active); in assay [7], 6.01 µM (active).

For `Cc1cc(O)c2c(c1)OC1(C)CCC3C(C)(C)CCCC34COC2C14` (stereo not given), the Potency is 28.7 µM (active) in assay [2]; 8.49 µM (active) in assay [3]; 15.1 µM (active) in assay [6]; 6.31 µM (active) in assay [4]; 8.49 µM (active) in assay [7].

On to `CC#CCN1c2ccccc2[C@]23C[C@@H](C(=O)OC)N(S(=O)(=O)c4ccc(Br)cc4)C2=NC(C(=O)OC)=C(C(=O)OC)[C@H]13`, for which the Potency result in assay [1] was “inactive”. Further, the Potency in [8] is 1.69 µM (active); in assay [9], 1.9 µM (active).

`COC(=O)C1=C(C(=O)OC)[C@@H]2N(C)c3ccccc3[C@@]23C[C@@H](C(=O)OC)N(S(=O)(=O)c2ccc(C(F)(F)F)cc2)C3=N1`: the Potency entry in [1] was “inactive”. Further, the Potency in assay [8] was 2.13 µM (active).

As to `C=C1CC[C@H](O)C/C1=C/C=C1\CCC[C@]2(C)[C@@H]([C@H](C)CCCC(C)(C)O)CC[C@@H]12`, the Potency in assay [4] was 7.94 µM (active).

On to `C=C1CCC(O)C/C1=C/C=C1\CCC[C@]2(C)[C@@H]([C@H](C)/C=C/[C@H](C)C(C)C)CC[C@@H]12` (stereo not given in full), for which, in assay [2], the Potency was 36.1 µM (active). Also, the Potency entry in assay [3] is “inactive”.

Consider `CC1=C(/C=C/C(C)=C\C=C\C(C)=C\C=C\C=C(C)\C=C\C=C(C)\C=C\C2=C(C)C[C@@H](O)CC2(C)C)C(C)(C)C[C@H](O)C1`, for which the Potency in [3] is 12 µM (active); in assay [6], 13.5 µM (active); in assay [4], 1.12 µM (active); in [7], 8.49 µM (active).

`C[C@H]1Cc2c(COc3ccccc3)nc3c(c2CO1)CN(C(=O)c1ccco1)CC3`: the Potency result in [1] was “inactive”.

In the case of `CC#CCN1c2ccccc2[C@]23C[C@@H](C(=O)OC)N(S(=O)(=O)c4ccc(C(F)(F)F)cc4)C2=NC(C(=O)OC)=C(C(=O)OC)[C@H]13`, the Potency entry in assay [1] is “inactive”. Moreover, the Potency in assay [8] is 1.9 µM (active).

Turning to `Nc1ccccc1C(=O)C=Cc1ccccc1`, the Potency result in [1] and in assay [8] was “inactive” each time.

For the compound `C[C@@H]1CC2[C@@H]3C[C@H](F)C4=CC(=O)C(Cl)=C[C@]4(C)[C@@]3(F)[C@H](O)C[C@]2(C)[C@@]1(O)C(=O)CO` (stereo not given in full), in [2], the Potency result is “inactive”.

For the compound `COC(=O)C1=C(C(=O)OC)[C@@H]2Nc3ccccc3[C@@]23C[C@@H](C(=O)OC)N(S(=O)(=O)c2ccc4c(c2)OCCN4C)C3=N1`, in assay [1], the Potency result is “inactive”. Further, the Potency in assay [8] is 1.69 µM (active); in [9], 1.51 µM (active).

`CC#CCN1c2ccccc2[C@]23C[C@@H](C(=O)OC)N(S(=O)(=O)CCCC)C2=NC(C(=O)OC)=C(C(=O)OC)[C@H]13`: the Potency result in assay [1] is “inactive”.

For `COC(=O)C1[C@@H](OC)C(OC(=O)COc2ccc(OC)cc2)C[C@@H]2CN3CCc4c([nH]c5cc(OC)ccc45)[C@H]3C[C@H]12` (stereo not given in full), the Potency result in assay [5] was “inactive”. Further, the Potency in assay [3] was 7.57 µM (active); in [4] it was 5.01 µM (active); in assay [7], 8.49 µM (active).

Regarding `C=C1N[C@]2(C(=O)COC(C)=O)[C@@H](C[C@H]3[C@@H]4CCC5=CC(=O)C=C[C@]5(C)[C@H]4[C@@H](O)C[C@@]32C)O1`, the Potency entry in assay [5], in assay [2], in [3] and in assay [6] was “inactive” each time. Besides, the Potency in assay [7] was 15.1 µM (active).

(Values after PubChem BioAssay (NCATS).)
